Reference: PubChem BioAssay (NCI)
Compounds without any hit were thinned out: in the full panel of roughly 79,000, 15% have a hit. Unmarked numbers belong to inactive results. Active and inactive are the calls of the source. Cut-off read from the data, not from the text of the source: active = growth inhibition above about 70%; inactive = the rest.

Tests used:
[1] = NCI Yeast Anticancer Drug Screen. Data for the rad50 strain (AID 155);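 note: 0% = growth of vehicle-only cultures of the same strain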; details: S. cerevisiae rad50 strain growth inhibition; at 50.0 µM; stronger effect = higher value
Procedure, shortened: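 Inhibition values express reduced yeast growth in compound-treated cultures relative to vehicle-treated controls.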

[2] = NCI Yeast Anticancer Drug Screen. Data for the mec2-1 strain (AID 157); details: S. cerevisiae mec2-1 strain, at 50.0 µM, stronger effect = higher value
Procedure, shortened: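 Cells of the genetically defined mec2-1 yeast strain are incubated with test compound. Inhibition of growth is calculated against vehicle-treated controls.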

[3] = NCI Yeast Anticancer Drug Screen. Data for the sgs1 mgt1 strain (AID 161);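 note: 0% = growth of cultures given vehicle only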; details: S. cerevisiae sgs1 mgt1 strain, at 50.0 µM, stronger effect = higher value
Procedure, shortened: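 Mutant yeast exposed to compound; growth scored against vehicle-only wells.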

[4] = NCI Yeast Anticancer Drug Screen. Data for the cln2 rad14 strain (AID 165);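 note: 0% = growth equal to vehicle treated cultures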; details: S. cerevisiae cln2 rad14 strain, at 50.0 µM, stronger effect = higher value
Procedure, shortened: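 The screen exposed genetically defined yeast (cln2 rad14) to test compounds and scored growth inhibition relative to vehicle-treated controls.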

[5] = NCI Yeast Anticancer Drug Screen. Data for the bub3 strain (AID 167); details: S. cerevisiae bub3 mutant strain, at 50.0 µM, stronger effect = higher value
Procedure, shortened: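 Steps: expose the mutant yeast strain to compound; grow alongside vehicle-treated cultures; measure growth; express inhibition against the vehicle cultures.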

[6] = NCI Yeast Anticancer Drug Screen. Data for the mlh1 rad18 strain (AID 175); details: S. cerevisiae mlh1 rad18 strain growth inhibition; at 50.0 µM; stronger effect = higher value
Procedure, shortened: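 Compound-treated yeast growth, normalised to vehicle controls. Strain bears defined DNA repair mutations.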

Row | Compound | growth inhibition [1] | growth inhibition [2] | growth inhibition [3] | growth inhibition [4] | growth inhibition [5] | growth inhibition [6]
1 | COC(=O)N1CCc2c([nH]oc2=O)C1 | -6.75% | -5.4% | -4.5% | -13.4% | -0.8% | -3.75%
2 | C[N+]1(C)C2CCC1CC(OC(=O)C(O)c1ccccc1)C2 (stereo not given) | -6.8% | -54.4% | -5.1% | -4.85% | -13.8% | -4.8%
3 | CC(=O)C[n+]1ccccc1Oc1ccccc1 | 5.9% | 4.15% | 4.25% | 11.2% | 12.8% | 3.75%
4 | COc1cc(C)cc2c(-c3c(O)cc(O)c4c3CC(C)N[C@H]4C)cc(-c3cc(-c4c(O)cc(O)c5c4CC(C)N[C@H]5C)c4cc(C)cc(OC)c4c3O)c(O)c12 (stereo not given in full) | 15.2% | -20.4% | 7.9% | 18.9% | -13.9% | 16.5%
5 | CC1=NN(c2nc(N)nc(CN3CCOCC3)n2)C(C)(C)C1 | 30.1% | 3.5% | 17.4% | 20.6% | 5.75% | -2.05%
6 | CCCCCCCCCCCCCCCCOc1ccc2ccccc2c1 | 4.15% | -6.25% | 14.9% | -56.4% | 10.2% | 29.2%
7 | CCN(CC)Cc1ccccc1CO | 3.05% | 6.15% | 2.2% | 9.75% | 9.6% | 0.5%
8 | Cc1ccc(NC(=O)OCCN(C)C)cc1Cl | -6.75% | -25.8% | 16.4% | 11.1% | 8.2% | -4.6%
9 | N#CC(c1ccccc1)N(CCCCCCN(C(=O)c1ccccc1)C(C#N)c1ccccc1)C(=O)c1ccccc1 (stereo not given) | 17.1% | 37% | 20.3% | 13.1% | 40.4% | -29.1%
10 | CC1=C(O[Si](C(C)C)(C(C)C)C(C)C)C2CC1[C@@H]1C(=O)N(c3ccccc3)C(=O)[C@H]21 (stereo not given in full) | -1.45% | -10.8% | -7.15% | 5.5% | -15.6% | -15.1%
11 | CCCCC1(C#Cc2ccccc2)Sc2ccccc2N1C (stereo not given) | -9.9% | -8.45% | 9.25% | -21.9% | -7.9% | 2.25%
12 | COc1ccc(OC)c(C#N)c1C#N (tested in a mixture with another compound) | -25.1% | 5.9% | -0.15% | -41.5% | -3.35% | -6.75%
13 | CC(C)c1ccc(NC(=S)NCCO)cc1 | -7.95% | -4% | -21.7% | -9.65% | -4.1% | -10.9%
14 | Cc1ccc(S(=O)(=O)Oc2nc3ccccc3nc2N(S(=O)(=O)c2ccc(C)cc2)S(=O)(=O)c2ccc(C)cc2)cc1 | -9.8% | -1.3% | 1.3% | 10% | 5.95% | 17.7%
15 | O=C(O)c1nnn(Cc2ccccc2)c1C(=O)O | 7.75% | -6% | -17.6% | 2.35% | 15.8% | 20%
16 | O=C(O)c1ccc(Nc2nc3ccccc3nc2-c2cccs2)cc1 | 2.9% | 18.6% | 5.95% | 20.7% | 12.2% | -9.7%
17 | NC1=CN(Cc2ccccc2)C2=N/C(=C\c3ccccc3)C(=O)N12 | -13.3% | -5.8% | 8.5% | -16% | 14.2% | -33.7%
18 | O=C1CN(C2CCCCC2)CC(=O)N2C(c3ccccc3)CCCN12 (stereo not given) | 3.3% | -5.4% | 14.7% | 11.8% | 0.55% | -1.85%
19 | Cc1nn(C(=O)c2ccncc2)c2c1C(c1ccccc1)SC(N)=N2 (stereo not given) | -2.9% | -20.1% | 18.9% | 9.55% | 15.1% | 2.35%
20 | C#CCN(C)C(C)=O | 25.3% | -3.3% | 5.1% | 10.8% | 6.45% | 13.6%

Row | Compound | growth inhibition [1] | growth inhibition [2] | growth inhibition [3] | growth inhibition [4] | growth inhibition [5] | growth inhibition [6]
21 | COc1cc(O)c(C(C)=O)c(O)c1O | -20.4% | -12.8% | -3.1% | -36.7% | 4.8% | 6.45%
22 | O=C1c2ccccc2C(=O)c2c1ccc1c2[nH]c2ccccc21 | 2.15% | -4.8% | 3.75% | -67.2% | 0.8% | -4.85%
23 | c1ccc(COCCc2ccccn2)cc1 | -5.3% | -19.9% | -3.85% | -26.1% | -22.2% | -20.4%
24 | O=C1Nc2ccccc2C12CCNC2Cc1ccccc1 (stereo not given) | -17.2% | -12.2% | -11.8% | 19.8% | -8.55% | -21.4%
25 | COC1/C=C\C=C(/C)C(=O)Nc2cc3nc4cccc(Br)c4oc-3c(c2=O)CC(C)CC(OC)C(O)C(C)/C=C(\C)C1OC(N)=O (stereo not given) | 33.1% | 21.8% | 26.2% | 21.9% | 44.1% | 16.5%
26 | O=C(CCCN1CCC2(CC1)NC(=O)c1ccccc1O2)c1ccc(F)cc1 | 23.6% | 10.6% | 55.5% | 48.9% | 36.8% | 21.7%
27 | CCOC(=O)COC(=O)C1C(C(N)=O)N(CC(=O)OCC)CCN1CC(=O)OCC (stereo not given) | 1.85% | 1.9% | -7.9% | -0.85% | -2.45% | 2.25%
28 | CC1CN(C(c2ccccc2)c2ccccc2)CCN1CCO (stereo not given) | -3.75% | 20.6% | 12.3% | -65.2% | 4.85% | 25.4%
29 | C=C1CC/C=C(\C)CCC2C1CC2(C)C (stereo not given) | -5.1% | -17.1% | 1.9% | 12.2% | 21.1% | 10.9%
30 | Cc1ccc(S(=O)(=O)CC(=O)CC(=O)C(=O)Nc2ccc(Cl)cc2C)cc1 | 11.2% | -0.3% | -7.95% | -22.4% | -0.75% | 27.3%
31 | C[C@H]1C(=O)OCN1C(=O)OCc1ccccc1 | 0.05% | 16.4% | 12.3% | -6% | 12.6% | -0.5%
32 | Cc1ccc2c3c1CCCN3CCC2 | 3.45% | -3.85% | 15.6% | 61.9% | -0.55% | 8.95%
33 | CCCCCCCCCCCn1cnc2c(=S)nc[nH]c21 | 0.25% | 5.3% | -17.1% | 20.7% | -21.2% | -21.2%
34 | O=C1C2CC3C(C2)C13 | -1.55% | -6.9% | -8.05% | -5.9% | -10.2% | 11.5%
35 | CSc1nc2c(N)ncnc2n1C | 11.4% | 1.4% | 9.55% | 27.7% | 8.15% | 36.8%
36 | Brc1ncnc2c1ncn2C1CCCO1 (stereo not given) | -21.3% | -12.8% | -1.5% | -29.6% | 34.4% | -32.2%
37 | CC1CN=C(c2c(O)ccc3ccccc23)S1 (stereo not given) | 42.9% | 31.5% | 79.8% (active) | 26.8% | 34.4% | 61.3%
38 | CC(C)/C=N\N1C(N)=C(C#N)C(C#N)(C#N)C1C(C)C (stereo not given) | -0.65% | 10.5% | -35.3% | -19.4% | -12.2% | -41.3%
39 | Nc1ccc(/C=C/C(=O)O)cc1 | -9.1% | -6% | 11.6% | 10.8% | 2.55% | 9.95%
40 | C=C(Cl)C(Br)(CCl)CCC(Cl)C(C)C (stereo not given) (tested in a mixture with another compound) | 85% (active) | 86.3% (active) | 91% (active) | 91.5% (active) | 90.7% (active) | 73.8% (active)
